Our source for the Potency and outcome values is PubChem BioAssay (Tox21).

Results filed as inconclusive are left out. Calls of active or inactive are those of the source. Unless noted, calls follow the shape of the dose curve; as a rule, active = well fitted curve in the direction sought with a large enough effect in the repeat runs; inconclusive = weak or mixed curves; inactive = no such curve, though single readings can be large; an effect the other way counts as inactive or inconclusive.

Experiment [1] in a line: qHTS assay to identify small molecule agonists of the RXR signaling pathway - cell viability counter screen (AID 1159529). Also: series mostly up to about 77 µM; nearly all actives have a fitted effect of over 50% in size. A digest of the protocol:
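RXR-alpha-UAS-bla HEK 293T cells in medium with 2% charcoal-stripped FBS were pre-incubated 5 hr, then compound-treated 16 hr at 37 C. Viability was read by CellTiter-Glo luminescence in the same wells as the beta-lactamase assay, with tetraoctyl ammonium bromide as positive control.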

Experiment [2] can be described thus: qHTS assay to identify small molecule antagonists of the retinoid acid receptor (RAR) signaling pathway - cell viability counter screen (AID 1159551). Also: nearly all actives have a fitted effect of over 35% in size. A digest of the protocol: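 Luminescent ATP quantitation (CellTiter-Glo) gave cell viability in C3RL4 cells exposed to test chemicals for 6 h at 37 C alongside 1 uM final retinol.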
Experiment [3] in a line: qHTS assay to identify small molecule agonists of the retinoic acid receptor (RAR) signaling pathway (AID 1159553). Also: potency is read from the fitted curve at half-maximal effect. A digest of the protocol: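 Luminescence from a RARE-driven luciferase reporter in C3RL4 cells served as the read-out, measured after 30 min with detection reagent at room temperature. Compounds in DMSO were applied for 6 hr at 37 C following overnight seeding.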

A short description of experiment [4]: qHTS assay to identify small molecule antagonists of the estrogen related receptor (ERR) signaling pathway from Tox21 library - cell viability counter screen (AID 1224834). Also: nearly all actives have a fitted effect of over 30% in size. The procedure, abridged: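 Fluorescence from CellTiter-Fluor gives the viability read-out, taken 30 min after reagent addition. Before that, ERR cells seeded 6 h earlier were incubated with compounds for 17.5 h at 37 C.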

Experiment [5] deals with Luciferin 4-monooxygenase (Photinus pyralis) (UniProt P08659). As to the kind of experiment: qHTS assay to identify small molecule inhibitors of firefly luciferase (AID 1224835). Also: nearly all actives have a fitted effect of over 25% in size. Also: potency is read from the fitted curve at half-maximal effect. The procedure, abridged: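 Biochemical qHTS: compounds run as interplate titrations against purified firefly enzyme, with D-luciferin and ATP each at its KM concentration. Light output recorded by CCD imaging.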
Chain of Luciferin 4-monooxygenase (Photinus pyralis) (P08659 whole entry, looked up): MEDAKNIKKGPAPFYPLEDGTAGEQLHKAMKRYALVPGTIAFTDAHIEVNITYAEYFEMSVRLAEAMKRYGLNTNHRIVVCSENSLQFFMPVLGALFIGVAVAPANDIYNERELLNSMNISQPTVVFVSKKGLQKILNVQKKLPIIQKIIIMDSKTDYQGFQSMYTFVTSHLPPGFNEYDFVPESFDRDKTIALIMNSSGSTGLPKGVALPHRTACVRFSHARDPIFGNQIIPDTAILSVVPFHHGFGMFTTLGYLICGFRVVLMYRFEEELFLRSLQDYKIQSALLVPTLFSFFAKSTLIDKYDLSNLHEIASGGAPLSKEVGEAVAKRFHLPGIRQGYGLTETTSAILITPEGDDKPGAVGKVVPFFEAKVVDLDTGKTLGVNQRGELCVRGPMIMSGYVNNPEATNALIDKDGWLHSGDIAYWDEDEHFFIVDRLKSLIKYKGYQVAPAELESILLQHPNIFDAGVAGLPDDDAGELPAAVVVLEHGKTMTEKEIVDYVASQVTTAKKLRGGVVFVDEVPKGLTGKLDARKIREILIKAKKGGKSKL

The nature of experiment [6]: qHTS assay to identify small molecule agonists of the constitutive androstane receptor (CAR) signaling pathway - cell viability counter screen (AID 1224836). Also: series mostly up to about 92 µM; nearly all actives have a fitted effect of over 45% in size. A digest of the protocol:
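HepG2 cells stably carrying hCAR and a CYP2B6-2.2kb reporter; 15-concentration compounds plus PK11195 (final 0.75 uM), 23 hr at 37 C/5% CO2. Viability read by CellTiter-Fluor fluorescence.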

The nature of experiment [7]: qHTS assay to identify small molecule antagonists of the constitutive androstane receptor (CAR) signaling pathway - cell viability counter screen (AID 1224837). Also: series mostly up to about 92 µM; nearly all actives have a fitted effect of over 45% in size. A digest of the protocol:
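HepG2-CYP2B6-hCAR cells, 2500/well, 4 hr pre-incubation; compound titration, 15 conc.; CITCO 50 nM final; 23 hr, 37 C/5% CO2; CellTiter-Fluor, fluorescence intensity.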

Experiment [8] concerns the target Nuclear receptor subfamily 1 group I member 3 (Homo sapiens) (UniProt Q14994). As to the kind of experiment: qHTS assay to identify small molecule antagonists of the constitutive androstane receptor (CAR) signaling pathway (AID 1224838).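 Also: HepG2 cells stably expressing hCAR with CYP2B6 luciferase reporter stimulated by CITCO; nearly all actives have a fitted effect of over 40% in size.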 A digest of the protocol: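 HepG2-CYP2B6-hCAR cells; 4 h pre-incubation; cpd (15 conc) + CITCO 50 nM final; 24 h, 37 C/5% CO2; ONE-Glo, luminescence.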

Experiment [9] has the same target. As to the kind of experiment: qHTS assay to identify small molecule agonists of the constitutive androstane receptor (CAR) signaling pathway (AID 1224839). Also: series mostly up to about 92 µM; nearly all actives have a fitted effect of over 15% in size. The procedure, abridged: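 HepG2 cells stably co-transfected with hCAR and a CYP2B6-2.2kb luciferase reporter; compounds at 15 concentrations with 0.75 uM PK11195 present. After 24 hr at 37 C, luciferase read by ONE-Glo luminescence.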

Experiment [10] is described as follows: qHTS assay to identify small molecule antagonists of the estrogen related receptor signaling pathway with the pleiotropic PPARgamma coactivator (PGC) from Tox21 10K library - cell viability counter screen (AID 1224840; active = well fitted cell-killing curve with a large enough effect in the repeat runs, not every such curve was filed as active; also: nearly all actives have a fitted effect of over 40% in size). The procedure, abridged: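 PGC/ERR cells, 2,000/well; 6 h pre-incubation 37 C/5% CO2; cpd in DMSO via pin tool; 17.5 h 37 C; CellTiter-Fluor, 30 min; fluorescence.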

The nature of experiment [11]: qHTS assay to identify small molecule antagonists of the estrogen related receptor signaling pathway with the pleiotropic PPARgamma coactivator (PGC) from Tox21 10K library (AID 1224841; call rule not given here; also: actives are mostly falling curves and most rising ones were filed inactive; nearly all actives have a fitted effect of over 50% in size; also: potency is read from the fitted curve at half-maximal effect). The procedure, abridged:
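PGC/ERR cell line, 2,000 cells/well; 6 h pre-incubation 37 C/5% CO2; compounds (DMSO) pinned in; 18 h, 37 C; One-Glo, 30 min RT; luminescence.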

The nature of experiment [12]: qHTS assay to identify small molecule agonists of the estrogen related receptor signaling pathway with the pleiotropic PPARgamma coactivator (PGC) from Tox21 10K library (AID 1224842). Also: nearly all actives have a fitted effect of over 15% in size. A digest of the protocol: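 PGC/ERR reporter cell line, 2,000 cells per well, incubated 6 h at 37 C before 23 nL compound in DMSO was added. After 18 h at 37 C, One-Glo luminescence read following 30 min at room temperature.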

In experiment [13] the target is Thyrotropin receptor (Homo sapiens) (UniProt P16473). As to the kind of experiment: qHTS assay to identify small molecule agonists of the thyroid stimulating hormone receptor (TSHR) signaling pathway (AID 1224843; calls by dose curve; also: nearly all actives have a fitted effect of over 45% in size). A digest of the protocol:
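TSHR-HEK293 cells in agonist mode, 30 min room-temperature step, then cAMP measured by competitive HTRF (cAMP-d2 with anti-cAMP cryptate) after 1 h at room temperature. Tested at 15 concentrations in triplicate.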

Experiment [14] can be described thus: qHTS assay to identify small molecule agonists of the hypoxia (HIF-1) signaling pathway - cell viability counter screen (AID 1224844; calls by dose curve; also: nearly all actives have a fitted effect of over 50% in size). A digest of the protocol:
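ME-180 HRE-bla cells, 2,000/well, 0.5% dialyzed FBS; 5 hr settle, 17 hr compound at 37C/5% CO2; CCF4-AM reporter read first, then CellTiter-Glo luminescence after 30 min RT.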

A short description of experiment [15]: qHTS assay to identify small molecule antagonists of the retinoic acid receptor (RAR) signaling pathway (AID 1159552; also: nearly all actives have a fitted effect of over 50% in size). A digest of the protocol:
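Retinol signaling pathway inhibitors screened in C3RL4 RARE-luciferase reporter cells seeded overnight at 37 C, then compounds added with 1 uM (final) retinol as pathway substrate. After 6 hr at 37 C, luciferase luminescence read after 30 min at room temperature.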

Chain of Thyrotropin receptor (Homo sapiens) (P16473 whole entry, looked up): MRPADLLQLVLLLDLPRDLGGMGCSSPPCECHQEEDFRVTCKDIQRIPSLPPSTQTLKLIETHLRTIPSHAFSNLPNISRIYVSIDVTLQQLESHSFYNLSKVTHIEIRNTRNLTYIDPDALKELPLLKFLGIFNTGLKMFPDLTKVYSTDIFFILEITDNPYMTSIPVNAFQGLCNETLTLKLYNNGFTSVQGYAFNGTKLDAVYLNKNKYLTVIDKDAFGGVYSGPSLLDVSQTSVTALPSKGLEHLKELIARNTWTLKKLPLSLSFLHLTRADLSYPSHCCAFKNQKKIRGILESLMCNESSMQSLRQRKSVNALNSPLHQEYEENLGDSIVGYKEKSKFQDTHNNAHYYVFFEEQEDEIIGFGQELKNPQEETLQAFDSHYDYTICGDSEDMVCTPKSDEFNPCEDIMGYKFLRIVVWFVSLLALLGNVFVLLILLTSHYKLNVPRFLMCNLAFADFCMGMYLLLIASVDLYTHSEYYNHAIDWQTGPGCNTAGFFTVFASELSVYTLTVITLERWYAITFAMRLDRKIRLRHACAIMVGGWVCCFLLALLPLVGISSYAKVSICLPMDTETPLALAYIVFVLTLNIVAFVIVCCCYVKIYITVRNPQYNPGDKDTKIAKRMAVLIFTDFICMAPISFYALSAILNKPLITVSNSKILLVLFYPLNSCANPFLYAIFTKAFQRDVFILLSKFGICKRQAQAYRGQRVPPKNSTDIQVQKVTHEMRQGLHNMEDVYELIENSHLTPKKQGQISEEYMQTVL
Chain of Nuclear receptor subfamily 1 group I member 3 (Homo sapiens) (Q14994 whole entry, looked up): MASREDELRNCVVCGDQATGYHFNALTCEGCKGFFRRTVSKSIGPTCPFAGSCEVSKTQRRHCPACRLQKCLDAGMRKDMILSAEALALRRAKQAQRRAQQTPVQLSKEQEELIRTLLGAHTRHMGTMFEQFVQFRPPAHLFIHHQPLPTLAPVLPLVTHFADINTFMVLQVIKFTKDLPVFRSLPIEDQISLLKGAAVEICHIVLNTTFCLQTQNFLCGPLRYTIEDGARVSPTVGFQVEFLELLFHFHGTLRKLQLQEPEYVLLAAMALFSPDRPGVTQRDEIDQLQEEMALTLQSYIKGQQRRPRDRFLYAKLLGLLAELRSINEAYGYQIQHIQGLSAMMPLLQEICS

Take `C[C@]12CC[C@H]3[C@@H](CCC4=CC(=O)CC[C@@]43C)[C@@H]1CC[C@@H]2C(=O)O`: the Potency result in experiment [1], in experiment [2], in experiment [3], in experiment [4], in [5] and in [6] was “inactive” in each case. In addition, the Potency result in experiment [7], in [8], in [9], in experiment [10], in [11] and in experiment [13] was “inactive” in each case. The Potency result in experiment [14] was “inactive”. Besides, the compound was called inactive in experiment [12].
On to `O=C(Oc1ccc(Br)cc1)N1CCN2CCC1CC2`, for which the Potency result in experiment [1], in experiment [2], in experiment [3], in [4], in experiment [5] and in experiment [6] was “inactive” in each case. The Potency result in experiment [7], in experiment [10], in experiment [13] and in experiment [14] was “inactive” throughout.
Consider `N#CCNCC#N`, for which the Potency result in experiment [1], in experiment [2], in experiment [4], in experiment [5], in [6] and in [7] was “inactive” in each case. Besides, the Potency result in experiment [8], in [9], in experiment [10], in experiment [11], in experiment [13] and in experiment [14] was “inactive” in each case. Moreover, the compound was called inactive in [12].
As to `O=C(Cc1ccccc1)OCc1ccccc1`, the Potency entry in [1], in experiment [2], in experiment [4], in [6], in experiment [7] and in experiment [8] was “inactive” each time. Besides, the Potency entry in [10], in experiment [13] and in [14] was “inactive” each time. Besides, the Potency in experiment [3] was 61.6 µM (active); in [5], 20.2 µM (active).
With `CCOC(=O)NC(=S)Nc1ccccc1NC(=S)NC(=O)OCC`, the Potency result in experiment [1], in experiment [2], in experiment [15], in experiment [4], in experiment [5] and in experiment [6] was “inactive” each time. Further, the Potency result in [7], in experiment [10], in experiment [11] and in experiment [14] was “inactive” in each case. Moreover, the result in experiment [12] was inactive.
In the case of `CCC(=O)C(CCN(C)C)(c1ccccc1)c1ccccc1`, the Potency entry in experiment [1], in [2], in [3], in experiment [4], in [5] and in [6] was “inactive” in each case. The Potency result in experiment [7], in experiment [10] and in [14] was “inactive” in each case.
For `CNC(=O)Oc1ccccc1C1OCCO1`, the Potency result in [1], in [2], in experiment [3], in experiment [4], in experiment [5] and in [6] was “inactive” throughout. Also, the Potency entry in experiment [7], in [9], in experiment [10], in experiment [11] and in experiment [14] was “inactive” in each case. In addition, the call in experiment [12] was inactive.
Consider `CCOC(=O)/C=C(C)/C=C/C[C@@H](C)CCCC(C)C`, for which the Potency entry in experiment [1], in [2], in experiment [3], in [4], in experiment [5] and in [6] was “inactive” each time. Also, the Potency entry in experiment [7], in experiment [9], in experiment [10] and in experiment [14] was “inactive” throughout.
Take `CS(=O)(=O)c1cc(C(F)(F)F)ccc1C(=O)c1cnoc1C1CC1`: the Potency result in [1], in experiment [2], in experiment [3], in [4], in experiment [5] and in experiment [6] was “inactive” in each case. Besides, the Potency entry in experiment [7], in experiment [9], in [10], in experiment [11], in [13] and in experiment [14] was “inactive” each time.
On to `CCCCC(=O)Cl`, for which the Potency entry in experiment [1], in experiment [2], in experiment [4], in experiment [5], in experiment [6] and in experiment [7] was “inactive” throughout. In addition, the Potency result in [8], in experiment [9], in [10], in experiment [11], in [13] and in experiment [14] was “inactive” throughout. Moreover, the outcome in experiment [12] was inactive.
In the case of `CCC(C)(C)c1cc(-n2nc3ccccc3n2)c(O)c(C(C)(C)CC)c1`, the Potency entry in [1], in experiment [2], in experiment [3], in experiment [5], in experiment [8] and in experiment [9] was “inactive” in each case. In experiment [13], the Potency entry is “inactive”. In addition, the Potency in [11] was 49.3 µM (active).
Turning to `CCOP(=S)(OCC)Oc1nc(Cl)n(C(C)C)n1`, the Potency entry in experiment [1], in experiment [2], in experiment [3], in experiment [4], in experiment [6] and in experiment [7] was “inactive” throughout. Moreover, the Potency result in experiment [10] and in experiment [13] was “inactive” each time.
